The record followed here is PubChem BioAssay AID720649 (The Scripps Research Institute Molecular Screening Center, 2013).

A short description of the test: TO-PRO-1 dye complex inhibitors on d(CAG) DNA, dose response, counter-screen, biochemical, fluorescence, late stage (AID 720649). Conditions: d(CAG) DNA duplex TO-PRO-1 dye displacement. In general terms: A counterscreen serves to expose hits that act by an unwanted route or on another target.

This is one part of the list. Active and inactive are the calls of the source. No rule for the calls is given here.

The IC50 is the midpoint of a concentration-inhibition curve. `O=C1CC(=O)N(Cc2ccccc2)C(=O)N1CCCCCCN1C(=O)CC(=O)N(Cc2ccccc2)C1=O`: the IC50 is 6.7 µM (active).
